Rows were chosen to be rich in hits. Some 4.2% of all compounds tested hit in one or more screens of this group.
MITF act – increases MITF-driven TRPM1 promoter luciferase signal; activation, % at 12.5 µM; actives 0.75% (n = 300,000); AID 588334; SK-MEL-5 TRPM1-promoter luciferase, 24 h; % of positive control, neutral wells = 0;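 active = mean activation of at least 80% with every replicate also reaching 80%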;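 also: 0% = neutral control wells and 100% = parthenolide positive control wells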
FXN GAA850 act – frataxin GAA850 promoter activation. actives 0.56% (n = 360,000). activation, % at 6 µM. AID 540364. HEK293 lucGAA850 FXN promoter luciferase reporter, 24 h; percent of 10 µM SAHA response;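 active = activation above the average of all compounds screened plus 3 SD, cutoff fixed separately per campaign, cut at about 7.5% in these data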;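 also: 0% = DMSO wells and 100% = 10 µM SAHA wells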
esBAF inh – blocks esBAF chromatin remodeling in mouse ES cells | Bmi1-luciferase knock-in reporter, 24 h; 100% = twice the neutral-well signal | reporter increase, % at 12.5 µM | actives 2% (n = 350,000); in the data active = activation above about 40%;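 also: 0% = median of the plate's neutral control wells and 100% = double that signal; a rise in the Bmi1 reporter signal indicates esBAF inhibition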
Wnt act – activates Wnt/beta-catenin signaling in a reporter cell assay; activator, plate reader; activation, % at 9.35 µM; actives 1.2% (n = 300,000); in the data active = activation above about 30%, passing the limit was not always enough;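 also: 0% = neutral control wells and 100% = positive control wells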
AHR act – activates the human aryl hydrocarbon receptor; AHR-responsive luciferase reporter cells, luminescence; activation, % at 5 µM; actives 2.5% (n = 320,000); AID 2796; in the data active = activation above about 47%;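 also: 0% = vehicle wells and 100% = reference agonist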
The depositor's hits bear a star.

`Cc1ccc(N/N=C/c2ccncc2)cc1` gave MITF act inconclusive, FXN GAA850 act 5, esBAF inh 47, Wnt act 6 and AHR act 51*.
`COc1cccc(NC(=O)N(C)C[C@@H]2Oc3cc(-c4ccccc4F)ccc3S(=O)(=O)N([C@H](C)CO)C[C@@H]2C)c1` gave esBAF inh -2.
For C[C@@H]1CN([C@@H](C)CO)C(=O)c2cccc(NC(=O)C3CC3)c2O[C@@H]1CN(C)C(=O)NC1CCCCC1 the results were esBAF inh 2.
CCOc1ccc(-c2nnc(N)s2)cc1 was read as MITF act 57, FXN GAA850 act 5, esBAF inh 60* and AHR act 5.
`CC#CC(=O)N1CCC(C(=O)Nc2ccc(Oc3ccccc3)nc2)CC1` gave MITF act 27, FXN GAA850 act 0, esBAF inh 41*, Wnt act 14 and AHR act 5.
For Cn1c(SCC(=O)Nc2cccc(F)c2)nnc1-c1cccnc1 the results were MITF act -3, FXN GAA850 act 0, esBAF inh 0, Wnt act 0 and AHR act 34.
For CC(=O)c1cccc(Nc2cc(C)nc3ccc(C)cc23)c1 the results were MITF act -10, FXN GAA850 act -1, Wnt act 2 and AHR act 13.
`CC(=Nc1ccc(C)cc1)c1sc2ccccc2c1O` gave MITF act 27, FXN GAA850 act 0, Wnt act 46* and AHR act 10.
C/C(=C\c1ccccc1)C(=O)NCc1ccco1 was read as MITF act 31, FXN GAA850 act 3, Wnt act 32* and AHR act 0.
Nc1ccc2nc3c(=O)n(C4CCCCC4)c(=O)[nH]c3nc2c1 was read as MITF act 79, FXN GAA850 act 6, esBAF inh 37, Wnt act 43* and AHR act 1.
Screening COc1ccc(CCN2CC(C(=O)N3CCC(OC)CC3)CCC2=O)cc1 (stereo not drawn) returned MITF act 7, FXN GAA850 act 0, esBAF inh 4, Wnt act 0 and AHR act -1.
`Cc1ccc(O)c(-c2cc(-c3cccc(F)c3)n[nH]2)c1` gave MITF act -6, FXN GAA850 act 2, esBAF inh 25, Wnt act 5 and AHR act 56*.
`COc1cccc(-c2csc(NC(=O)C3CC3)n2)c1` gave MITF act 120*, FXN GAA850 act 4, esBAF inh 61*, Wnt act inconclusive and AHR act 2.
CN(C)CCCNC(=O)C[C@H]1C=C[C@H](NC(=O)Cc2cccnc2)[C@@H](CO)O1 was read as esBAF inh -1.
CN1C(=O)/C(=C/c2cc3c(cc2Br)OCO3)NC1=S was read as MITF act 1, FXN GAA850 act 2, Wnt act 3 and AHR act 5.
Screening Cc1ccsc1/C=N/Nc1nc2ccccc2s1 returned MITF act 39, FXN GAA850 act 3, Wnt act 61* and AHR act 71*.
`Cc1ccc(N2CC3=C(C2=O)C(c2ccccc2)NC(=O)N3C)cc1` (stereo not drawn) gave MITF act -5, FXN GAA850 act 2, esBAF inh -8 and AHR act -2.
COc1ccc(S(=O)(=O)N(C)C[C@H]2Oc3ccc(NC(=O)c4ccncc4)cc3C(=O)N([C@@H](C)CO)C[C@@H]2C)cc1 was read as esBAF inh 0.
Screening COc1cc(/C=N/N2CCOCC2)ccc1OCc1ccc(Cl)cc1 returned MITF act 96*, FXN GAA850 act 3, Wnt act 11 and AHR act -2.
Screening COc1ccc(-c2cn3c(C)c(C(=O)NC(C)C)sc3n2)cc1 returned MITF act 38, FXN GAA850 act 2, esBAF inh 21, Wnt act 26 and AHR act -1.
`COc1ccc(NC(=O)Nc2ccc3c(c2)C(=O)N(C)C[C@H](OC)[C@@H](C)CN[C@@H](C)CO3)cc1` gave esBAF inh 2.
For C(#Cc1c(-c2ccsc2)sc2ccccc12)c1ccsc1 the results were MITF act -7, FXN GAA850 act 1, esBAF inh -1, Wnt act -3 and AHR act 72*.
Screening O=c1cc(-c2c(F)c(F)c(F)c(F)c2F)oc2ccccc12 returned MITF act -31, FXN GAA850 act 0, esBAF inh -8, Wnt act 2 and AHR act 2.
`C=CCOC(=O)C1=C[C@H](C2CCCCC2)C[C@H](OCc2ccc(CO)cc2)O1` gave MITF act -7, FXN GAA850 act 2, esBAF inh -1, Wnt act -1 and AHR act 0.
Screening CCCc1c(C(=O)Nc2cc(C)on2)cnn1-c1ccccc1 returned MITF act -9, FXN GAA850 act 0, esBAF inh -4, Wnt act 5 and AHR act 10.
COc1ccc([N+](=O)[O-])cc1NC(=O)CSc1nccc(C)n1 was read as MITF act 0, FXN GAA850 act 1, Wnt act -6 and AHR act 69*.
Screening O=C(C[C@H]1C[C@@H]2c3cc(NS(=O)(=O)c4ccc(F)cc4)ccc3O[C@@H]2[C@H](CO)O1)NC1CCCC1 returned esBAF inh 0.
For Cc1ccccc1N=Nc1c(C)[nH]n(C(N)=S)c1=O the results were MITF act 0, FXN GAA850 act 2, esBAF inh 12, Wnt act 1 and AHR act 30.
Cc1ccc2nc(-c3ccc(NC(=O)CN4CCN(c5ccccn5)CC4)cc3)sc2c1 was read as FXN GAA850 act -1, Wnt act 36* and AHR act 1.
Screening Cc1ccc(S(=O)(=O)N2CC[C@@H]3[C@H](CO)N(C)c4ccc(C#Cc5cccnc5)cc4[C@@H]32)cc1 returned esBAF inh 9.
For Cc1ccc(NC(=O)/C(C#N)=N/Nc2ccc(C(=O)O)cc2)c(C)c1 the results were MITF act 0, FXN GAA850 act 3, Wnt act 44* and AHR act 2.
For Cc1ccc(C(=O)/C=C/Nc2cccc([N+](=O)[O-])c2)o1 the results were MITF act 85*, FXN GAA850 act 6 and AHR act 4.
`C=CCc1cccc(/C=N/NC(=O)c2ccccc2OC)c1O` gave MITF act 14, FXN GAA850 act 2, esBAF inh 44*, Wnt act 12 and AHR act 77*.
O=C(COC(=O)c1ccccc1)NC12CC3CC(CC(C3)C1)C2 was read as MITF act 6, FXN GAA850 act 2, esBAF inh -6, Wnt act -2 and AHR act 0.
`COc1ccc(-c2nnc(SCC(=O)Nc3cccc(Cl)c3)o2)cc1` gave FXN GAA850 act 4, esBAF inh 33, Wnt act 46* and AHR act -2.
`Nc1c(Cl)c(Cl)nc(C(=O)OCC(=O)NC2CCCCC2)c1Cl` gave MITF act -6, FXN GAA850 act 1, esBAF inh -4, Wnt act -1 and AHR act 29.
`Cc1ccccc1S(=O)(=O)N1C[C@@H](O)COC[C@H]2O[C@H](CC(=O)N3CCN(C)CC3)CC[C@@H]21` gave esBAF inh -2.

High-throughput results: PubChem, several laboratories
